In PubChem BioAssay AID1159580 (chemical genetic matrix, 2015):
“And” between values parts separate entries of the source, which are not always exact repeats. Equal values may be shown once. Among all 5,500 compounds or so, about 2,000 (36%) were called active. About 18% were inconclusive and are not listed. Cut-off read from the data, not from the text of the source: active = normalized growth mostly below about 0.91 (no sharp cut-off); inconclusive = no clear call, values can overlap the other calls; inactive = mostly above about 0.92. Some of the results follow.

Assay: chemical genetic growth profiling, strain panel (AID 1159580);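 note: tested at 20 µM; growth read once vehicle control cultures reached saturation at 30 °C; 1 = growth at the plate median or of vehicle wells; lower values mean less growth of the strain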
Details: S. cerevisiae deletion strains, growth OD

Measured: normalized growth

CC(=O)Nc1c(I)cc(I)c(C(=O)O)c1I
inactive: locus YAL013W, strain DEP1, stronger effect = lower value 0.992 | locus YAL021C, strain ccr4, stronger effect = lower value 0.986 | locus YAL026C, strain drs2, stronger effect = lower value 0.995 | locus YAL030W, strain snc1, stronger effect = lower value 0.978 | locus YBL061C, strain skt5, stronger effect = lower value 0.974 | locus YBR009C, strain hhf1, stronger effect = lower value 0.992 | locus YBR021W, strain FUR4, stronger effect = lower value 1.02 | locus YBR023C, strain chs3, stronger effect = lower value 0.979 | locus YBR171W, strain sec66, stronger effect = lower value 0.967 | locus YBR229C, strain ROT2, stronger effect = lower value 0.983 | locus YBR231C, strain swc5, stronger effect = lower value 0.971 | locus YBR279W, strain paf1, stronger effect = lower value 0.985 | locus YCL011C, strain gbp2, stronger effect = lower value 0.994 | locus YCL016C, strain dcc1, stronger effect = lower value 0.994 | locus YCL029C, strain bik1, stronger effect = lower value 0.994 | locus YCL069W, strain vba3, stronger effect = lower value 0.98 | locus YCR088W, strain abp1, stronger effect = lower value 0.978 | locus YDL005C, strain med2, stronger effect = lower value 0.967 | locus YDL035C, strain GPR1, stronger effect = lower value 1.01 | locus YDL040C, strain nat1, stronger effect = lower value 0.976 | locus YDL074C, strain BRE1, stronger effect = lower value 1.02 | locus YDL101C, strain DUN1, stronger effect = lower value 0.99 | locus YDL134C, strain PPH21, stronger effect = lower value 0.983 | locus YDL185W, strain tfp1, stronger effect = lower value 0.987 | locus YDL192W, strain arf1, stronger effect = lower value 0.999 | locus YDR001C, strain nth1, stronger effect = lower value 0.991 | locus YDR069C, strain doa4, stronger effect = lower value 0.959 | locus YDR101C, strain arx1, stronger effect = lower value 0.995 | locus YDR137W, strain rgp1, stronger effect = lower value 0.967 | locus YDR150W, strain NUM1, stronger effect = lower value 0.996 | locus YDR159W, strain sac3, stronger effect = lower value 0.967 | locus YDR162C, strain NBP2, stronger effect = lower value 1.02 | locus YDR195W, strain ref2 0.91 | locus YDR297W, strain sur2, stronger effect = lower value 0.994 | locus YDR318W, strain mcm21, stronger effect = lower value 0.995 | locus YDR334W, strain swr1, stronger effect = lower value 0.976 | locus YDR335W, strain msn5, stronger effect = lower value 0.988 | locus YDR388W, stronger effect = lower value 0.988 | locus YDR392W, strain spt3, stronger effect = lower value 1.03 | locus YDR502C, strain sam2, stronger effect = lower value 0.996 | locus YEL003W, strain gim4, stronger effect = lower value 0.978 | locus YEL037C, strain rad23, stronger effect = lower value 0.975 | locus YEL061C, strain CIN8 (second series), stronger effect = lower value 0.966 | locus YEL061C, strain CIN8, stronger effect = lower value 0.999 | locus YER015W, strain faa2, stronger effect = lower value 0.99 | locus YER016W, strain bim1, stronger effect = lower value 0.979 | locus YER110C, stronger effect = lower value 0.989 | locus YER111C, strain swi4, stronger effect = lower value 0.981 | locus YER155C, strain BEM2 (second series), stronger effect = lower value 0.977 | locus YER155C, strain BEM2, stronger effect = lower value 0.986 | locus YER167W, strain BCK2, stronger effect = lower value 0.992 | locus YFR010W, strain ubp6, stronger effect = lower value 0.965 | locus YGL078C, strain dbp3, stronger effect = lower value 0.995 | locus YGL086W, strain mad1, stronger effect = lower value 0.981 | locus YGL167C, strain pmr1, stronger effect = lower value 0.971 | locus YGL173C, strain kem1, stronger effect = lower value 0.99 | locus YGL227W, strain vid30, stronger effect = lower value 0.971 | locus YGL240W, strain doc1, stronger effect = lower value 0.974 | locus YGL248W, strain PDE1, stronger effect = lower value 0.986 | locus YGL253W, strain hxk2, stronger effect = lower value 0.979 | locus YGR078C, strain PAC10, stronger effect = lower value 1.05 | locus YGR135W, strain pre9, stronger effect = lower value 0.994 | locus YGR229C, strain SMI1, stronger effect = lower value 1.06 | locus YGR252W, strain gcn5, stronger effect = lower value 0.986 | locus YHR013C, strain ard1, stronger effect = lower value 0.987 | locus YHR027C, strain rpn1, stronger effect = lower value 0.982 | locus YHR030C, strain SLT2, stronger effect = lower value 0.991 and 1.01 | locus YHR079C, strain IRE1 (second series), stronger effect = lower value 0.998 | locus YHR079C, strain IRE1, stronger effect = lower value 1 | locus YHR094C, strain hxt1, stronger effect = lower value 0.989 | locus YHR129C, strain ARP1, stronger effect = lower value 0.991 | locus YHR142W, strain chs7, stronger effect = lower value 0.987 | locus YHR200W, strain rpn10, stronger effect = lower value 0.991 | locus YIL066C, strain RNR3, stronger effect = lower value 1 | locus YIL073C, strain SPO22, stronger effect = lower value 1.01 | locus YIL125W, strain kgd1, stronger effect = lower value 0.992 | locus YIR030C, strain dcg1, stronger effect = lower value 0.992 | locus YJL092W, strain hpr5, stronger effect = lower value 0.973 | locus YJL095W, strain BCK1 (second series), stronger effect = lower value 0.978 | locus YJL095W, strain BCK1, stronger effect = lower value 1.01 | locus YJL115W, strain asf1, stronger effect = lower value 0.963 | locus YJL129C, strain trk1, stronger effect = lower value 0.946 | locus YJL134W, strain LCB3, stronger effect = lower value 0.994 | locus YJL154C, strain vps35, stronger effect = lower value 0.964 | locus YJL164C, strain tpk1, stronger effect = lower value 0.995 | locus YJL166W, strain qcr8, stronger effect = lower value 0.971 | locus YJL168C, strain set2, stronger effect = lower value 0.99 | locus YJL187C, strain SWE1 (second series), stronger effect = lower value 0.995 | locus YJL187C, strain SWE1, stronger effect = lower value 0.983 | locus YJR043C, strain POL32, stronger effect = lower value 1.03 | locus YJR066W, strain TOR1, stronger effect = lower value 0.963
